Source: PubChem BioAssay (several laboratories)
A selection: hits, their analogues and other compounds. The true share with any hit is near 3.1%.
BoNT A protease = inhibitors of Botulinum neurotoxin A light chain protease. inhibition, % at 10 µM. AID 588499. multiplex microsphere protease substrate cleavage, flow cytometry. 0.17% of 360,000 active; further: plate controls were buffer without enzyme for full effect and enzyme alone for no effect
BoNT-F LC inh = inhibitors of Botulinum neurotoxin F light chain protease. Multiplex microsphere protease cleavage assay, flow cytometry. inhibition, % at 10 µM. 0.22% of 360,000 active; in the data active means inhibition above about 35%, passing the limit was not always enough; inconclusive means no clear call, values can overlap the other calls; further: plate controls were buffer without enzyme for full effect and enzyme alone for no effect
PriA SSB inh = blocks PriA binding to SSB C-terminal tail; AlphaScreen SSBct-PriA binding, biotinylated peptide; inhibition, % at 33 µM; 0.6% of 430,000 active; in the data active means inhibition mostly above about 37%, no sharp cut-off; inactive means mostly below about 20%;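 further: plate controls were negative control peptide for no effect and reference peptide for full effect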
Bead autofluor = compound fluorescence in toxin protease inhibitor counterscreen; compound autofluorescence counterscreen, microsphere flow cytometry; hits give high values; fluorescence intensity (no concentration beside the values); 3.1% of 360,000 active; AID 624483; in the data active means fluorescence intensity above about 16000; inconclusive means no clear call, values can overlap the other calls
Anthrax LF prot = inhibitors of Bacillus anthracis lethal factor protease; multiplex microsphere protease cleavage assay, LF; inhibition, % at 10 µM; 0.12% of 360,000 active; AID 588501; further: plate controls were buffer without enzyme for full effect and enzyme alone for no effect
Target sequence (P15917 whole entry, looked up): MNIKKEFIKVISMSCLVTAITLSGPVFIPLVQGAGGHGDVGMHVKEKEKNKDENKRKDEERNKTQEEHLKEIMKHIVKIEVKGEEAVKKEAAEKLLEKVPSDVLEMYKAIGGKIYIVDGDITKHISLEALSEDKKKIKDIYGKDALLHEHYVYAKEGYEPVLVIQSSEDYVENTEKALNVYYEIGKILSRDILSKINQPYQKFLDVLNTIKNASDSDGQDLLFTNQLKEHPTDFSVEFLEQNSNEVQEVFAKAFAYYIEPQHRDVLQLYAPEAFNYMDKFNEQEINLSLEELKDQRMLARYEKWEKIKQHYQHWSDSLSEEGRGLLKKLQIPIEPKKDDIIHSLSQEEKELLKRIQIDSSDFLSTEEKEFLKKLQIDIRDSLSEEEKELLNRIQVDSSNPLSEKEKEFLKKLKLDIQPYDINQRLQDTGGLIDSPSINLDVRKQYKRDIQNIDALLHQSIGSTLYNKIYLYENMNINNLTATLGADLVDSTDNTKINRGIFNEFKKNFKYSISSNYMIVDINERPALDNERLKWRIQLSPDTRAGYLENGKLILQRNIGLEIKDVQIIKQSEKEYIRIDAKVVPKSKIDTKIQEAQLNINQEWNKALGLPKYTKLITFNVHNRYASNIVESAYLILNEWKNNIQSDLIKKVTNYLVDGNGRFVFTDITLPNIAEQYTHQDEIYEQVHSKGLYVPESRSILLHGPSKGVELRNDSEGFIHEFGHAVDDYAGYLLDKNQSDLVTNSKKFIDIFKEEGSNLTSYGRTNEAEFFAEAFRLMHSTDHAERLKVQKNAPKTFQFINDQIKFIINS
Starred values were filed as active, the others as inactive. Unless noted, no stated cut-off is given here; in the data, active means inhibition above about 30%; inconclusive means no clear call, values can overlap the other calls; inactive means below that.

What do the screens show for `Cc1ccc(N2C(=O)c3n[nH]c(C)c3C2c2ccco2)cc1` (stereo not drawn)?
BoNT A protease: inconclusive; BoNT-F LC inh: -1.7; PriA SSB inh: -5.4; Bead autofluor: 22119*; Anthrax LF prot: -2.1

Results for Cn1nc(CN(Cc2ccco2)C(=O)C(C)(C)Oc2ccc(Cl)cc2)cc1C1CC1 ?
PriA SSB inh: -6.0

What do the screens show for `Cc1nc2cc(NC(=O)C3CN(C(=O)c4cnccn4)C3)ccc2s1`?
PriA SSB inh: -4.0

Results for CC1CCCN(CCOCCOc2ccc(Cl)cc2Br)C1 (stereo not drawn) ?
BoNT A protease: 1.2; BoNT-F LC inh: 0.6; PriA SSB inh: -14.0; Bead autofluor: 21666*; Anthrax LF prot: -9.0

What do the screens show for `Cc1cnc(C(=O)NCC2CCCN(c3nccs3)C2)cn1` (stereo not drawn)?
PriA SSB inh: 1.0

What do the screens show for `Cc1cc(N(CN2CCCC2=O)C(=O)c2ccc(F)cc2)no1`?
BoNT A protease: 0.2; BoNT-F LC inh: 0.5; PriA SSB inh: -10.0; Bead autofluor: 20214*; Anthrax LF prot: -1.6

Results for Cc1ccc(NC(=S)NN=Cc2c(C)[nH]c3ccccc23)cc1 ?
PriA SSB inh: 6.5

How did O=C(Nc1ccccc1)N1CCN(c2nc3ccccc3s2)CC1 do in these assays?
BoNT A protease: 2.2; BoNT-F LC inh: 2.8; PriA SSB inh: -2.3; Bead autofluor: 21122*; Anthrax LF prot: -1.1

Results for O=C(NCCOc1ccc(-c2ccc(F)cc2)nn1)c1cc2ccccc2oc1=O ?
PriA SSB inh: 0.0

How did CN(C)c1ccc(NC(=S)NC23CC4CC(CC(C4)C2)C3)cc1 do in these assays?
BoNT A protease: -0.5; BoNT-F LC inh: -5.2; PriA SSB inh: 45.1*; Bead autofluor: 4534; Anthrax LF prot: -2.3

How did O=C(O)COc1ccccc1C=NNC(=O)c1ccc(F)cc1 do in these assays?
PriA SSB inh: -3.5

What do the screens show for `COc1ccccc1NC(=O)CSc1nnc(-c2ccco2)n1N`?
BoNT A protease: 1.0; BoNT-F LC inh: 6.8; PriA SSB inh: 10.5; Bead autofluor: 4144; Anthrax LF prot: -1.9

What do the screens show for `COC(=O)Nc1ccc(S(=O)(=O)N(C)C)cc1`?
BoNT A protease: -0.5; BoNT-F LC inh: -1.9; PriA SSB inh: -6.5; Bead autofluor: 20816*; Anthrax LF prot: -2.7

How did COc1ccc(S(=O)(=O)Nc2cccc(C(=O)Nc3nnc(C4=COCCO4)o3)c2)cc1 do in these assays?
PriA SSB inh: 56.0*

What do the screens show for `COCCN1CCCc2ccc(NS(=O)(=O)c3ccc(F)c(C)c3)cc21`?
PriA SSB inh: 15.0

How did Cc1ccc(-c2nc(CS(=O)CC(=O)N3CCC4(CC3)OCCO4)c(C)o2)cc1 (stereo not drawn) do in these assays?
BoNT A protease: 0.3; BoNT-F LC inh: 2.3; Bead autofluor: 21619*; Anthrax LF prot: 0.0

What do the screens show for `COc1cccc(-c2nnc(SCc3cccnc3)o2)c1`?
BoNT A protease: -2.7; BoNT-F LC inh: -6.6; PriA SSB inh: -16.5; Bead autofluor: 17724*; Anthrax LF prot: -2.5

How did O=S(=O)(NCCn1ccc(-c2ccccn2)n1)c1ccc(Cl)s1 do in these assays?
PriA SSB inh: -20.0

Results for Cn1ccnc1S(=O)(=O)C1CCN(C(=O)C2c3ccccc3Oc3ccccc32)CC1 ?
PriA SSB inh: -12.0

How did CN(C)CCN(C(=O)c1cccc(Cl)c1)c1nc2cc3c(cc2s1)OCCO3 do in these assays?
PriA SSB inh: -4.0

Results for O=C(CN1C(=O)c2ccccc2C1=O)NCC1(c2ccccc2)CCOCC1 ?
PriA SSB inh: -31.0

What do the screens show for `O=C(O)CCCC(=O)OCCCCc1cccs1`?
BoNT A protease: inconclusive; BoNT-F LC inh: 1.9; PriA SSB inh: -5.2; Bead autofluor: 19404*; Anthrax LF prot: -0.8

How did CSCC[C@H](NC(=O)C1CCCC1)c1nc2ccccc2[nH]1 do in these assays?
BoNT A protease: 0.0; BoNT-F LC inh: -1.5; PriA SSB inh: -12.5; Bead autofluor: 3400; Anthrax LF prot: -2.4

What do the screens show for `CCc1c(C)c2ccc(O)c(CN(C)C)c2oc1=O`?
BoNT A protease: 2.3; BoNT-F LC inh: 1.2; PriA SSB inh: -6.8; Bead autofluor: 22113*; Anthrax LF prot: -0.5

How did COc1cccc2sc(OC3CN(S(=O)(=O)c4cccs4)C3)nc12 do in these assays?
PriA SSB inh: 8.0

What do the screens show for `CC(=O)Nc1ccc(-c2ccc(NC(C)=O)cc2)cc1`?
BoNT A protease: 0.0; BoNT-F LC inh: -2.3; PriA SSB inh: -3.5; Bead autofluor: 1977; Anthrax LF prot: -0.8

What do the screens show for `CC(=O)SCCC(=O)Nc1ccccc1`?
BoNT A protease: inconclusive; BoNT-F LC inh: 17.3; PriA SSB inh: -12.4; Bead autofluor: 17839*; Anthrax LF prot: 2.6

How did O=C(O)c1cc(-n2cccc2)ccn1 do in these assays?
PriA SSB inh: 95.0*

What do the screens show for `CCCc1ccc(-c2cc(C(=O)NN3CCOCC3)c3ccccc3n2)cc1`?
BoNT A protease: 0.5; BoNT-F LC inh: 0.3; PriA SSB inh: -31.8; Bead autofluor: 23255*; Anthrax LF prot: -9.0

How did CC1CCCCC1NC(=O)C1CCN(S(=O)(=O)N2CCCCCC2)CC1 (stereo not drawn) do in these assays?
BoNT A protease: 9.9; BoNT-F LC inh: 11.2; PriA SSB inh: -14.4; Bead autofluor: 18939*; Anthrax LF prot: -13.6

What do the screens show for `Cc1cc(CNC(=O)c2cc(-c3ccccc3)nc3ccccc23)nn1C`?
BoNT A protease: -0.2; BoNT-F LC inh: -2.4; PriA SSB inh: -13.7; Bead autofluor: 4049; Anthrax LF prot: -0.8

What do the screens show for `CC1(C(=O)Nc2nnc(SCc3ccccc3)s2)Cc2ccccc2C(=O)O1` (stereo not drawn)?
BoNT A protease: 3.6; BoNT-F LC inh: 4.7; PriA SSB inh: -7.8; Bead autofluor: 22013*; Anthrax LF prot: -7.0

How did Cc1nnc(Nc2ccc(F)c(Cl)c2)[nH]c1=O do in these assays?
PriA SSB inh: -14.0

What do the screens show for `CCOc1cc(C=NNC(=O)CSc2nncn2C)ccc1OCc1cccc(C)c1`?
PriA SSB inh: -10.1

What do the screens show for `O=C(NC1CC(O)C(CO)C1)c1ccc2nsnc2c1` (stereo not drawn)?
PriA SSB inh: -4.0

Results for O=C(NCc1cccs1)Nc1cnn(C2CCOCC2)c1 ?
PriA SSB inh: 4.0

How did CSc1ccc(CC(=O)Nc2nc(-c3ccc4c(c3)CCCC4)cs2)cc1 do in these assays?
PriA SSB inh: 11.0

Results for O=C(CCn1ccc(=O)[nH]c1=O)N1CCC(Oc2ncccc2Cl)CC1 ?
PriA SSB inh: -13.0

How did O=C(C[n+]1cc(Br)cc2ccccc21)c1ccc(Cl)cc1 do in these assays?
BoNT A protease: 103.8*; BoNT-F LC inh: 31.9; PriA SSB inh: 0.5; Bead autofluor: 6803; Anthrax LF prot: 20.4

What do the screens show for `CNC(=S)NNC(=O)c1cccn(Cc2ccc(Cl)c(Cl)c2)c1=O`?
BoNT A protease: 0.6; BoNT-F LC inh: -2.0; PriA SSB inh: 19.6; Bead autofluor: 22977*; Anthrax LF prot: 0.0
